Pf growth 96h: Primary qHTS for delayed death inhibitors of the malarial parasite plastid, 96 hour incubation; P. falciparum luciferase reporter growth, 96 h; Potency, µM (titrated, usually from 28.7 µM), inactives show at the top dose activity change, negative = inhibition, actives largely listed as inhibitors; 320,000 compounds, 6.9% hits; note: potency is the fitted concentration of half-maximal effect; % is set by controls: 0 for no effect and ±100 for the full control effect
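Luminescence readout: decreased luciferase signal marks inhibited growth of reporter-expressing P. falciparum in infected red cells (2% hematocrit, 0.05% parasitemia final), exposed to compound two generations (96 h, 37 C, 5% CO2).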
Pf growth 48h: Primary qHTS for delayed death inhibitors of the malarial parasite plastid, 48 hour incubation. P. falciparum luciferase growth in erythrocytes, 48 h. Potency, µM (doses to about 28.7 µM), for the others: at the highest dose activity change, negative = inhibition, actives largely listed as inhibitors. 310,000 compounds, 5.9% hits; note: potency is the fitted concentration of half-maximal effect; % is set by controls: 0 for no effect and ±100 for the full control effect
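Firefly luciferase activity from engineered P. falciparum reports growth; inhibitors lower the luminescent signal. Cultures contained 2% hematocrit erythrocytes at 0.1% final parasitemia.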
HCV inhibitor: qHTS Assay for Inhibitors of Hepatitis C Virus (HCV); Huh7.5.1 HCVcc-Cre infection, luciferase reporter, 44 h; Potency, µM (series often up to 41.8 µM), for inactives: at the top dose activity change, negative = inhibition, most hits filed as inhibitors; 340,000 compounds, 3.4% hits; AID 651820, 2012; note: potency is the fitted concentration of half-maximal effect; % is set by controls: 0 for no effect and ±100 for the full control effect
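Reporter virus HCVcc-Cre (~0.5 moi) infects cells exposed to compound; seeding density 1,000 cells/well with 4 h settling beforehand. Luminescence, 15 sec read, taken 44 h post-infection following a 15 min RT substrate incubation.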
HCMV antiviral: qHTS Assay for inhibitors of the human cytomegalovirus (HCMV) | 410,000 compounds, 4.5% hits | HFF cells, HCMV-luciferase reporter, 72 h; active compounds read low | activity change, negative = inhibition, % at 57.5 µM; in the data active = activity change below about -60%; inconclusive = no clear call, values can overlap the other calls; inactive = above about -39%; note: % is set by controls: 0 for no effect and ±100 for the full control effect
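Inhibition of viral replication was scored as loss of reporter luminescence in HFFs infected with HCMV-luciferase (MOI 1 PFU/cell) for 72 h; compounds tested at 2 doses, normalized to buffer and Salinomycin controls.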
SARS PLpro yeast: qHTS of Yeast-based Assay for SARS-CoV PLP; S. cerevisiae expressing SARS-CoV PLpro, growth rescue; Potency, µM (titrated, usually from 32.9 µM), inactives show top-dose activity, positive = growth rescue, most hits filed as activators; 330,000 compounds, 0.19% hits; calls by dose curve; note: potency is the fitted concentration of half-maximal effect; 0% is about no effect; nearly all actives have a fitted effect of over 55% in size
Sm TGR block: qHTS Assay for the Inhibitors of Schistosoma Mansoni Peroxiredoxins; AID 485364, 2010; Potency, µM (titrated, usually from 114 µM), without a hit: at the highest dose activity change, negative = inhibition, actives largely listed as inhibitors; purified TGR, DTNB reduction, TNB absorbance 405 nm; 360,000 compounds, 3% hits; note: potency is the fitted concentration of half-maximal effect; % is set by controls: 0 for no effect and ±100 for the full control effect; nearly all actives have a fitted effect of over 60% in size
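TGR 20 nM + NADPH 100 uM (dispensed conc.), cpd preinc 15 min RT; start with NADPH (500 uM addition) then DTNB (15 mM addition). Kinetic TNB absorbance, 405 nm filter. Four-parameter Hill fit across titration.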
Starred values were filed as active, the others as inactive; ? = inconclusive; . = no result shown; [ ] = another dose, or the depositor's remark. The list is not random: actives were taken first. Their share in the collection is about 15%. Unless noted, calls come from the whole dose curve; as a rule, active = well fitted curve in the direction sought with a large enough effect; inconclusive = small, poorly fitted or top-dose-only effect, or another doubt; inactive = no such curve, though single readings can be large; an effect the other way counts as inactive or inconclusive.

SMILES | Pf growth 96h | Pf growth 48h | HCV inhibitor | HCMV antiviral | SARS PLpro yeast | Sm TGR block
COc1ccc(C(C(=O)NC2CCCCC2)N(C(=O)CCl)c2ccc(OC)cc2)cc1 (stereo not given) | 9.3µM* | -17% | 1µM* | . | -12% | -22%
Cc1ccc(SC2=C(Sc3ccc(C)cc3)C(=O)c3ccccc3C2=O)cc1 | 0.74µM* | 0.41µM* | ? | 9 | -6% | ?
Cc1cc(C)c(C)c(S(=O)(=O)N(C)CCc2ccccn2)c1C | . | . | 2% | -38 | 0% | .
N=c1ccn(CC(=O)c2ccc(-c3ccccc3)cc2)cc1 | ? | 0.83µM* | 0.89µM* | -76* | -2% | -4%
C#Cc1cccc(C(=O)N2CCCC(C(=O)c3ccc(OC)cc3C)C2)c1 (stereo not given) | 13µM* | -7% | 8% | -21 | 21% | -33%
O=C1C=C(c2ccccc2)C[C@@H](c2ccc3c(c2)OCO3)C1 | 16% | -23% | ? | -11 | -2% | 3%
CC(C)Oc1cc(F)ccc1-c1cc(C(=O)NCc2ccccn2)[nH]n1 | . | . | . | -76* | . | .
COc1ccccc1N(Cc1ccccc1)S(=O)(=O)c1cccc(C(=O)Nc2ccc(C)cn2)c1 | 1.9µM* | 4.1µM* | ? | -24 | 3% | 10%
CC(C)NC(=O)c1cc(-c2ccc(F)cc2OC(C)C)n[nH]1 | . | . | . | -3 | . | .
O=C(Nc1cccnc1)c1cccc(S(=O)(=O)N2CCc3ccccc32)c1 | 3.3µM* | 10µM* | ? | 22 | 0% | -17%
COc1ccc(C2C=C(c3ccccc3)Nc3nc(NS(=O)(=O)c4ccc(C)cc4)nn32)cc1 (stereo not given) | . | . | . | 15 | . | -6%
Brc1cccc(CSc2nnc(-c3ccncc3)o2)c1 | 29% | -22% | ? | ? | -2% | ?
O=C(c1sc(N2CCOCC2)nc1-c1ccccc1)N1CCCCC1 | -6% | -10% | 12% | -39 | 14% | -25%
O=C(/C=C/c1ccccc1)NCc1ccco1 | -12% | 51% | 9% | -15 | -1% | 0%
CCOC(=O)C1(C(=O)OCC)NC(=O)CC1CC(C)C (stereo not given) | . | . | -7% | -22 | . | .
CCOC(=O)c1c(NC(=O)COC)sc(C)c1C | ? | -11% | ? | -11 | 4% | -19%
COc1ccc2ncc(S(=O)(=O)c3ccccc3)c(N3CCN(c4ccccc4)CC3)c2c1 | 13µM* | 7.4µM* | ? | -68* | -3% | -4%
CCCCN(C)C(=O)c1sc(=O)n(Cc2c(C)cccc2C)c1C | . | . | . | -61* | . | .
COCCN(C(=O)C1CCCC1)c1c(N)n(Cc2ccccc2)c(=O)[nH]c1=O | -3% | 19% | 5% | -14 | 1% | 3%
c1ccc(CC2CCN(C3=Nc4cccc5cccc3c45)CC2)cc1 | 2%[5.75 µM] | ? | 11µM* | . | 2% | -9%
Cc1ccc(C2C=C(c3ccc(F)cc3)Nc3nc(CCCO)nn32)cc1 (stereo not given) | . | . | . | -10 | . | ?
C[C@H]1CN=C(N(C)C)N1CC1CCCC1 | ? | -19% | ? | 0 | -1% | -7%
N=C1S/C(=C\c2ccco2)C(=O)N1c1nccs1 | ? | ? | ? | -115* | -10% | 22µM*
CN1CCN(S(=O)(=O)c2ccc(C(F)(F)F)cc2)C(c2ccccc2)C1 (stereo not given) | -26% | ? | 6% | -5 | -3% | 2%
C=CCn1c(=O)c(C(=O)Nc2ncccc2C)c(O)c2ccccc21 | . | . | . | 1 | . | .
SMILES | Pf growth 96h | Pf growth 48h | HCV inhibitor | HCMV antiviral | SARS PLpro yeast | Sm TGR block
Cc1cc(Sc2ncnc(N)c2[N+](=O)[O-])ncn1 | 10% | 0% | ? | . | -2% | 0.89µM*
O=C(CNC(=O)c1ccccc1)c1ccccc1 | 202% | 106% | 24% | 35 | 2% | -11%
Cc1ccc(N2C(=O)c3ccc(C(=O)N4CCN(c5cccc(C)c5C)CC4)cc3C2=O)cc1 | -16% | -21% | 7% | 13 | 15% | 3%
COc1ccc(/C=C/C(=O)NC(=S)NNC(=O)c2ccco2)cc1OC | 20% | ? | -24% | -19 | 1% | -3%
Cc1ccc(C2C(C(=O)O)c3ccccc3C(=O)N2C)o1 (stereo not given) | . | 15% | ? | -34 | 9% | -11%
CC(=O)Cn1c(CN2CCCCC2)nc2ccccc2c1=O | 12% | 10µM* | 1% | 8 | 1% | 0%
Cc1cc(NC(=O)CCc2ccc(S(=O)(=O)N3CCOCC3)cc2)n(-c2ccccc2)n1 | ? | 13µM* | -23% | 2 | 3% | 2%
CC1CCC(C(C)C)C(OC(=O)Cn2c(-c3ccccc3)[n+](C)c3ccccc32)C1 (stereo not given) | 245% | 0.47µM* | ? | -100* | -11% | 0%
COCCOC(=O)c1c(C)oc2c1cc(NS(=O)(=O)c1ccc(Cl)c(C)c1)c1ccccc12 | . | . | . | 15 | . | -10%
Cc1cccc(N=C2NC(=O)/C(=C/C=C/c3ccco3)S2)c1C | ? | -11% | 4% | 3 | -9% | 10µM*
O=C1C=C(c2cccc(Br)c2)C[C@@H](c2ccc3c(c2)OCO3)C1 | ? | 4.7µM* | -29% | -9 | -22% | -11%
CCc1cccc(OCC(=O)Nc2ccc(S(=O)(=O)Nc3ncccn3)cc2)c1 | . | . | . | 1 | . | -3%
F[B-](F)(F)c1cncnc1 | . | . | . | 10 | . | .
O=C(NCc1ccccn1)c1cc(-c2ccccc2)nc2ccccc12 | 6% | ? | -12% | 54 | 3% | 1%
CC1=CC(=C2C(=O)c3ccccc3C2=O)C=C(C)O1 | -27% | 26% | -13% | 85 | 2% | -1%
COc1ccccc1-n1c(SCC(=O)Nc2nnc(C)s2)nc2c(c1=O)SCC2 | 12µM* | 0% | 24% | . | 21% | -4%
COc1cccc(NC(=O)CCc2c(C)nc3ncnn3c2C)c1 | . | . | . | -1 | . | 6%

Screening data: PubChem, National Center for Advancing Translational Sciences (NCATS)
